Assay results reported in PubChem BioAssay (EPA / NIEHS).
The source made the active and inactive calls. Rule for the calls: active = hit-call score of the fitted dose curve at least 0.9, where 1 is the maximum; inactive = score below 0.9.

Read-out: Cytochrome P450 3A4 (Homo sapiens) (UniProt P08684)
Test: LTEA_HepaRG_CYP3A4: Life Technologies and Expression Analysis (LTEA) Assay for CYP3A4 using HepaRG (AID 2283487)
Conditions: mRNA level, 48 h; actives raise or lower the signal
Protocol: LTEA_HepaRG is a cell based, multiplexed-readout assay that uses HepaRG, a human liver cell line, with measurements taken at 48 hours after chemical dosing on a 96-well plate.LTEA_HepaRG_CYP3A4 is one of 102 assay component(s) measured in the LTEA HepaRG cell culture assay. It is a marker of NR mediated metabolism.Data from the assay component LTEA_HepaRG_CYP3A4 was analyzed into 1 endpoint. This assay endpoint, LTEA_HepaRG_CYP3A4, was analyzed with bidirectional fitting relative to DMSO as the negative control and baseline of activity. Using a type of inducible reporter, measures of mRNA induction for gain or loss-of-signal activity can be used to understand regulation of transcription factor activity. To generalize the intended target to other relatable targets, this assay endpoint is annotated to the cyp intended target family, where the subfamily is xenobiotic metabolism.
A total of 1060 chemcials from the ToxCast library were tested in eight-point concentration-response experiments. Cell culture and cytotoxicity assays were conducted at Thermo Fisher Scientific's Custom Services facility (Madison, WI). A single lot of human HepaRG cells (Thermo Fisher Scientific, Frederick, MD) was used for the cell culture experiments. 96-well format collagen type I coated plates of human HepaRG cells were prepared using established methods. Briefly, cryopreserved HepaRG cells were thawed, plated at a density of approximately 100,000 cells/well in HepaRG Thaw, Plate, and General Purpose media (HPRG770, Thermo Fisher Scientific), and incubated for 48 hours. 0.5% DMSO was selected as vehicle control to balance the requisite need of DMSO in HepaRG cultures to maintain differentiation (for example, baseline metabolism, proportions of hepatocytes vs. cholangiocytes), while enabling further hepatic receptor pathway activation (for example, PXR and CAR) in response to chemical exposure. 48 hours after plating, the culture medium was replaced with HepaRG Serum-Free Incudtion Media. Cells were exposed to each test chemical in duplicate and maintained in CO2 incubators for another 48 hours. Chemical plates were thawed to room temperature and 200x concentrations of treatment groups were prepared. 8-point conentration-reponse curves were made with the highest exposure at 100 uM, followed by half-log dilutions, all in 0.5% DMSO. Each test plate contained variouse controls, induction positive controls (1mM phenobarbital), cytotoxicity positive controls ([…] aflatoxin B1), vehicle controls (0.5% DMSO), and total lysis controls (0.5% DMSO). Cell morphology images were taken using an Essen IncuCyte FLR automated microscope, with six 96-well plates imaged in about 24 minutes. Images were captured and exported and JPEG files. Spent culture media was transfered to black-well plates for the LDH assay, and remaining media was sorted at -80 C for later use. Cells were treated with RLT buffer and frozen until shipped for gene expression analysis. Total RNA was isolated from the cell suspension in 75 uL of Buffer RLT (Qiagen, Germantown, MD 20874) by Quintiles/Expression Analysis (Durham, NC) using a custom isolation procedure. Total RNA from each plate well was transferred to a preamplification plate. Fluidigm's 96.96 Dynamic ArrayTM (Fluidigm, Amsterdam, the Netherlands) technology was used for gene expression analyses by quantitative reverse transcription polymerase chain reaction (qRT-PCR, performed by Quintiles/Expression Analysis, Durham, NC)89. Standard TaqManTM Assays (Applied Biosystems/ThermoFisher Scientific, Foster City, CA) were used to assess the expression of 93 genes selected based on their selectivity and sensitivity to important hepatic receptors known to be modulated by environmental chemicals; importance in human hepatocyte functionality; and hepatotoxicity. […]

Sequence of Cytochrome P450 3A4 (Homo sapiens) (P08684 whole entry, looked up): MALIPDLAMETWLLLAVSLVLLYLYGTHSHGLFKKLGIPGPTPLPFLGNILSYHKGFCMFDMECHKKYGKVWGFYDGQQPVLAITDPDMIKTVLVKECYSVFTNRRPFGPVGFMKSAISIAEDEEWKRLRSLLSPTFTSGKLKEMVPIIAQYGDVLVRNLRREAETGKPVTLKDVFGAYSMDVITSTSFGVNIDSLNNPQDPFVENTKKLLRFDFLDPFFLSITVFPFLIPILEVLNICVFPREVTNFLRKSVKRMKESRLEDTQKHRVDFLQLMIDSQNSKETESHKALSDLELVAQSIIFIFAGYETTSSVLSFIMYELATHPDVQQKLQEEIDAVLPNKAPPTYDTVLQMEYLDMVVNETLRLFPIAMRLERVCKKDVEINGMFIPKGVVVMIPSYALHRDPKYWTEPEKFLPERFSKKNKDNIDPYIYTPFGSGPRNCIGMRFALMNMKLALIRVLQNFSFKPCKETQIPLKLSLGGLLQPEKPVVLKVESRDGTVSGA

Compound | outcome | AC50
CCCCCCC(C=O)=Cc1ccccc1 | inactive | 
CC(=O)S[C@H](C(=O)N[C@H]1Cc2ccccc2[C@H]2CCC[C@@H](C(=O)O)N2C1=O)C(C)C | inactive | 
Cc1ccc(C(C)(C)C)c(O)c1 | inactive | 
CC(N)=O | inactive | 
O=[Si]=O | inactive | 
C=CCCCCCCCCCCCC | inactive | 
Cc1cn([C@H]2C=C[C@@H](CO)O2)c(=O)[nH]c1=O | inactive | 
CCOCCOCCO | inactive | 
NC=O | inactive | 
COc1ccc(OC(F)(F)F)cc1CN[C@H]1CCCN[C@H]1c1ccccc1 |  | 91.9 µM (active)
C=CCc1ccc(OC)c(OC)c1 | inactive | 
CCCCCCCCCC[N+](C)(C)[O-] | inactive | 
CC(=O)O[C@]1(C(C)=O)CC[C@H]2[C@@H]3C=C(Cl)C4=CC(=O)[C@@H]5C[C@@H]5[C@]4(C)[C@H]3CC[C@@]21C |  | 36.5 µM (active)
CO[C@@H]1COCC[C@@H]1N[C@@H]1CC[C@@](C(=O)N2CCc3ncc(C(F)(F)F)cc3C2)(C(C)C)C1 | inactive | 
CC(C)c1cccc(C(C)C)c1 | inactive | 
CCCCCCCCCCCCCCCCO | inactive | 
CCCC(=O)O | inactive | 
N[C@@H](Cc1c[nH]c2ccccc12)C(=O)O | inactive | 
C/C=C/C=C/C(=O)O | inactive | 
S=c1[nH]c2ccccc2s1 | inactive | 

Compound | outcome | AC50
CC(C)(C)c1ccccc1 | inactive | 
CC(C)OC(=O)C(C)(C)Oc1ccc(C(=O)c2ccc(Cl)cc2)cc1 | inactive | 
COC(=O)CCCC(=O)OC | inactive | 
O=C(Oc1ccccc1)c1cccc(C(=O)Oc2ccccc2)c1 | inactive | 
CN(C)CCCN(C)CCCN(C)C | inactive | 
O=NO | inactive | 
CCCCC(CC)CO (stereo not given) | inactive | 
CCC(C)N(C)C(=O)c1cc2ccccc2c(-c2ccccc2Cl)n1 (stereo not given) |  | 3.23 µM (active)
CC(C)COC(=O)CCCCC(=O)OCC(C)C | inactive | 
CCCCOC(=O)CCCCC(=O)OCCCC | inactive | 
CCCC[C@H]1CN(CC2CCOCC2)C(=O)OC12CCN(C1(C)CCN(C(=O)c3c(C)ncnc3C)CC1)CC2 | inactive | 
CC(=O)OCC(COC(C)=O)OC(C)=O | inactive | 
NCCOCCOCCN | inactive | 
Cc1occc(=O)c1O | inactive | 
Cc1cc(Cc2ccc(N)c(C)c2)ccc1N |  | 4.94 µM (active)
CC(COCC(C)OC(=O)c1ccccc1)OC(=O)c1ccccc1 (stereo not given) | inactive | 
OCC(CO)n1cnc(-c2ccc(F)cc2)c1-c1ccnc(Oc2ccccc2)n1 |  | 3.72 µM (active)
CC1(C)C(=O)NC(=O)N1CO | inactive | 
O=C(NS(=O)(=O)/C=C/c1cccs1)c1ccc(F)cc1Br |  | 5.73 µM (active)
CCc1cc(C2=C(C(=O)O)N(c3ccccc3C(F)(F)F)S(=O)(=O)c3ccccc32)cc2c1OCO2 |  | 0.679 µM (active)
